Screening data deposited in PubChem BioAssay by National Center for Advancing Translational Sciences (NCATS).
ALDH1A1 block – qHTS Assay for Inhibitors of Aldehyde Dehydrogenase 1 (ALDH1A1); Aldehyde dehydrogenase 1A1 (Homo sapiens), P00352; Purified ALDH1A1, NADH fluorescence, propionaldehyde substrate; Potency, µM (top dose mostly 75.3 µM), inactives show at the highest dose activity, negative = inhibition, actives largely listed as inhibitors; actives 7.3% (n = 220,000); AID 1030, 2008; active means well fitted inhibition curve with a large enough effect, not every such curve was filed as active; inconclusive means small, poorly fitted or top-dose-only effect, or another doubt; inactive means no such curve, though single readings can be large or run the other way;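 further: potency means the concentration at half of the fitted maximal effect; plate controls were no enzyme wells and a reference inhibitor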
PNC assembly inh – High Content Assay for Compounds that inhibit the Assembly of the Perinucleolar Compartment; PC3M PTB-GFP, PNC prevalence imaging, 16 h; stronger effect = lower value; activity change (PNC), negative = inhibition, % at 10 µM; actives 3.1% (n = 140,000);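 active means readout at or below -70, meaning at least 70% loss of cells showing the perinucleolar compartment, a nuclear body marking cancer cells; inconclusive means readout between -30 and a set limit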;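 further: plate controls were DMSO wells for no effect and camptothecin positive control wells for full effect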
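Compounds are pinned in duplicate onto adhered PC3M cells stably expressing GFP-tagged PTB and incubated 16 h at 37 C. Cells are then fixed, nuclei stained with Hoechst, and PNC-positive cells counted.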
HPGD block – qHTS Assay for Inhibitors of HPGD (15-Hydroxyprostaglandin Dehydrogenase); purified HPGD, NADH fluorescence kinetic, PGE2 substrate; Potency, µM, without a hit: at the highest dose activity change, negative = inhibition, hits mostly inhibitors; actives 4.3% (n = 150,000); AID 894, 2007; active means well fitted inhibition curve with a large enough effect, not every such curve was filed as active; inconclusive means small, poorly fitted or top-dose-only effect, or another doubt; inactive means no such curve, though single readings can be large or run the other way; further: potency means the concentration at half of the fitted maximal effect
Target sequence (P15428 whole entry, looked up): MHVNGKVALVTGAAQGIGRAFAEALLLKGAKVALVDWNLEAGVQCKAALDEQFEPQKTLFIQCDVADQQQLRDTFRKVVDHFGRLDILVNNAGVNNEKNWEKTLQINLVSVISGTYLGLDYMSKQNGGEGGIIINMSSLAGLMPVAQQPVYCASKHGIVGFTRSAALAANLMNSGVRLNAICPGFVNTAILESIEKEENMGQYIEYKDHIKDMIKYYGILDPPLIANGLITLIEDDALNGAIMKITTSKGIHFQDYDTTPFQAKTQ
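NADH formation kinetics: reaction with 30 uM PGE2 and 1 mM NAD+ (final), 20 nM enzyme, Tris-HCl pH 8 with Tween 20, after 15 min compound preincubation at room temperature. Fluorescence change, last versus first of five reads.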
IMPase inh – qHTS Assay for Identifying the Cell-Membrane Permeable IMPase Inhibitors; Inositol monophosphatase 1 (Rattus norvegicus), P97697; CHO-M1 cells, IP1 accumulation, HTRF TR-FRET ratio; inhibition (IP1 accumulation), % at 46.1 µM; 120,000 tested, under 10 active; AID 901, 2007; active means well fitted curve in the direction sought with a large enough effect in the signal ratio, not every such curve was filed as active; inconclusive means small, poorly fitted or top-dose-only effect, or a change in a side signal; inactive means no such curve, though single readings can be large or run the other way; the % refers to the signal ratio;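 further: cells stimulated with carbachol in lithium chloride buffer; plate controls were DMSO basal wells for no effect and reference inhibitor wells for full effect; higher means more IMPase inhibition seen as more IP1 and lower FRET ratio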
Target sequence (P97697 whole entry, looked up): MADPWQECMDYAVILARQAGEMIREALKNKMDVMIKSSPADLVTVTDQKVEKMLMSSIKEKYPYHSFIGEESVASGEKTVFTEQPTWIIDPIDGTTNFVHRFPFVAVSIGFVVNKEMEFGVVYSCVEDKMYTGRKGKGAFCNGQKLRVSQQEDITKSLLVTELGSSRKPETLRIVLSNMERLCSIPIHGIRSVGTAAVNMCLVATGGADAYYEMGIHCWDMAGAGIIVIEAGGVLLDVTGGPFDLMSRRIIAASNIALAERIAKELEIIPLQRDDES
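In this qHTS, compounds (final up to 46 uM) act on CHO-M1 cells that are then activated through the M1 receptor with carbachol, in pH 7.4 buffer containing 50 mM LiCl, for 30 min. IP1 accumulation is quantified by the IP-One immunoassay.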
IMPase Li inh – qHTS Assay for Identifying the Cell-Membrane Permeable IMPase Inhibitors: Potentiation with Lithium; CHO-M1 cells, IP1 TR-FRET (IP-One), carbachol + lithium; Potency, µM (doses to about 59.4 µM), inactives show at the top dose activity, negative = IMPase inhibition, actives largely listed as inhibitors; actives 0.35% (n = 210,000);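 further: IP1 builds up when IMPase is blocked and the TR-FRET signal falls; potency means the concentration at half of the fitted maximal effect; plate controls were basal vehicle for no effect and high inhibitor control for full effect; nearly all actives have a fitted effect of over 50% in size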
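Concentration–response in CHO-M1 cells, lithium-potentiated; 30 min at 37C. IP1 detected by competitive TR-FRET after 10 min lysis at RT. Hill-fitted AC50.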
ALOX12 inhib – qHTS Assay for Inhibitors of 12-hLO (12-human lipoxygenase); actives 0.12% (n = 150,000); Potency, µM (titrated, usually from 57.1 µM), for the others: top-dose activity change, negative = inhibition, hits mostly inhibitors; purified 12-hLO, xylenol orange hydroperoxide absorbance; Polyunsaturated fatty acid lipoxygenase ALOX12 (Homo sapiens), P18054; further: potency means the concentration at half of the fitted maximal effect; nearly all actives have a fitted effect of over 55% in size
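Purified human 12hLO (150 nM), preincubated 15 min with compound, then 40 uM arachidonic acid for 30 min, room temperature, Hepes pH 7.0 with 0.01% Triton X-100. Hydroperoxide detected by ferrous iron/xylenol orange; 573/405 nm absorbance ratio gives reaction progress.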
The depositor's hits bear a star; [ ] = dose if it differs, or a comment. Hits are enriched below; roughly 11% of the tested compounds scored in any of these assays. Unless noted, the call rests on the fitted dose curve; in most records, active means well fitted curve in the direction sought with a large enough effect; inconclusive means small, poorly fitted or top-dose-only effect, or another doubt; inactive means no such curve, though single readings can be large; an effect the other way counts as inactive or inconclusive. Unless noted, on the % scale 0 is the no-effect control and ±100 the full control effect.

Results for COc1ccc(OC)c(NC(=O)CSc2ccc3ccccc3c2)c1 ?
ALDH1A1 block: 11µM*; PNC assembly inh: inconclusive; IMPase inh: 4; ALOX12 inhib: -6%

What do the screens show for `COC(=O)CSc1nc2c(c(-c3ccc(C)o3)c1C#N)CCCC2`?
ALDH1A1 block: inconclusive; PNC assembly inh: 8; HPGD block: inconclusive; IMPase inh: -1; IMPase Li inh: 28%[38.3 µM]; ALOX12 inhib: -1%

What do the screens show for `Brc1ccc(-c2nnc3c4ccccc4nc(N4CCOCC4)n23)cc1`?
ALDH1A1 block: 15%; PNC assembly inh: 26; HPGD block: -3%; IMPase inh: 3; IMPase Li inh: -2%[38.3 µM]; ALOX12 inhib: -2%

How did Fc1ccc(-c2[nH]ncc2CN2CCN(c3ccc(F)cc3)CC2)cc1 do in these assays?
ALDH1A1 block: 1%

How did CCc1n[nH]c(=S)n1/N=C/c1ccc(N(CC)CC)cc1 do in these assays?
ALDH1A1 block: 10µM*; IMPase Li inh: -5%

How did CCCCC(=O)NC(=S)Nc1cccc(NC(=O)CC)c1 do in these assays?
ALDH1A1 block: -1%; PNC assembly inh: -2; HPGD block: -13%; IMPase inh: -3; IMPase Li inh: -8%[38.3 µM]; ALOX12 inhib: -5%

What do the screens show for `Cc1cc2cc(CNC(=O)CCC(=O)O)ccc2[nH]1`?
ALDH1A1 block: 28µM*; PNC assembly inh: inconclusive; HPGD block: -9%; IMPase inh: 17; IMPase Li inh: -10%[38.3 µM]; ALOX12 inhib: 0%

How did Cc1c(Cl)c(C(=O)NC2CCCC2)nn1C do in these assays?
ALDH1A1 block: 0%; PNC assembly inh: 17; HPGD block: 35µM*; IMPase inh: -3; IMPase Li inh: -7%; ALOX12 inhib: 4%

What do the screens show for `Cc1cc(C)nc(NS(=O)(=O)c2ccc(NC(=O)CSc3nc4ccccc4[nH]3)cc2)n1`?
ALDH1A1 block: 20µM*; PNC assembly inh: 0; HPGD block: -5%; IMPase Li inh: 0%; ALOX12 inhib: 0%

Results for O=c1cnc2cncnc2n1Cc1ccccc1Cl ?
ALDH1A1 block: 3.5µM*; IMPase Li inh: 10%

How did O=C(Cn1c(=O)c2ccccc2n(CC(=O)Nc2ccc(F)cc2)c1=O)NCCc1ccccc1 do in these assays?
IMPase inh: 3

Results for CCC1(CC)Cc2ccccc2C(Nc2c(C)n(C)n(-c3ccccc3)c2=O)=N1 ?
ALDH1A1 block: 1%; PNC assembly inh: 4; HPGD block: -10%; IMPase inh: 10; IMPase Li inh: 43%[38.3 µM]; ALOX12 inhib: -2%

Results for NCC1O[C@@H](OC2C(N)CC(N)C(O)C2O[C@@H]2OC(CO)C(O)C2O)C(N)C(O)C1O (stereo not given in full) ?
ALDH1A1 block: 6%; HPGD block: -4%; IMPase Li inh: 104%; ALOX12 inhib: 3%

How did CCCC1(c2ccccc2)NC(=O)N(CC(=O)Nc2cc(C)on2)C1=O (stereo not given) do in these assays?
ALDH1A1 block: -4%; IMPase Li inh: 4%

What do the screens show for `Cc1ccc(S(=O)(=O)Cn2nnnc2C(CC(C)C)N2CCN(C(=O)c3ccco3)CC2)cc1` (stereo not given)?
ALDH1A1 block: inconclusive; PNC assembly inh: -113*; HPGD block: 2%; IMPase Li inh: 3%; ALOX12 inhib: 1%

What do the screens show for `Cc1onc(-c2ccccc2)c1C(=O)Nc1nc2c(s1)C(=O)CC(C)(C)C2`?
ALDH1A1 block: inconclusive; PNC assembly inh: inconclusive; HPGD block: -9%; IMPase inh: -7; IMPase Li inh: -6%; ALOX12 inhib: 2%

What do the screens show for `O=C(O)c1ccc(Cl)c(S(=O)(=O)Nc2ccc3cn[nH]c3c2)c1`?
ALDH1A1 block: 22µM*; IMPase Li inh: -4%
